# In all, about 310,000 compounds went through this assay and about 2,200 (0.71%) showed an effect of 50% or more. Effects have a minus sign here. The sample as a whole holds a higher share of strong results than the screen did.
# Molecular target: human ether-à-go-go-related gene (hERG) potassium channel (human, UniProt Q12809)
# Experiment: primary screen, population patch clamp on CHO cells stably expressing hERG; higher = less effect of the substance
# Method: Briefly, Chinese hamster ovary (CHO) cells stably expressing the hERG channel were dislodged from tissue culture flasks and dispensed into PPC plates. […] During the recording, background leak currents were estimated by a 100 ms step to -80 mV from an initial holding potential of -70 mV and subtracted from the subsequent current measurement. The campaign was conducted in two phases using slight differences in recording protocol. In the first phase, the initial voltage pulse used a 100 ms step to -30 mV from a holding potential of -70 mV, a 2 s conditioning step to +25 mV, and a 2 s test step to -30 mV. During the second phase of the screen, the potential during the conditioning step was raised to +45 mV. In both phases of the campaign, a secondary voltage pulse was applied using the same parameters as the second phase initial pulse. The initial and secondary pulses were applied in the absence of compound, and upon application of 1 μM and 10 μM test concentrations. Small molecule effects on hERG current density were quantified by […].
# Chain of human ether-à-go-go-related gene (hERG) potassium channel (Q12809 whole entry, looked up): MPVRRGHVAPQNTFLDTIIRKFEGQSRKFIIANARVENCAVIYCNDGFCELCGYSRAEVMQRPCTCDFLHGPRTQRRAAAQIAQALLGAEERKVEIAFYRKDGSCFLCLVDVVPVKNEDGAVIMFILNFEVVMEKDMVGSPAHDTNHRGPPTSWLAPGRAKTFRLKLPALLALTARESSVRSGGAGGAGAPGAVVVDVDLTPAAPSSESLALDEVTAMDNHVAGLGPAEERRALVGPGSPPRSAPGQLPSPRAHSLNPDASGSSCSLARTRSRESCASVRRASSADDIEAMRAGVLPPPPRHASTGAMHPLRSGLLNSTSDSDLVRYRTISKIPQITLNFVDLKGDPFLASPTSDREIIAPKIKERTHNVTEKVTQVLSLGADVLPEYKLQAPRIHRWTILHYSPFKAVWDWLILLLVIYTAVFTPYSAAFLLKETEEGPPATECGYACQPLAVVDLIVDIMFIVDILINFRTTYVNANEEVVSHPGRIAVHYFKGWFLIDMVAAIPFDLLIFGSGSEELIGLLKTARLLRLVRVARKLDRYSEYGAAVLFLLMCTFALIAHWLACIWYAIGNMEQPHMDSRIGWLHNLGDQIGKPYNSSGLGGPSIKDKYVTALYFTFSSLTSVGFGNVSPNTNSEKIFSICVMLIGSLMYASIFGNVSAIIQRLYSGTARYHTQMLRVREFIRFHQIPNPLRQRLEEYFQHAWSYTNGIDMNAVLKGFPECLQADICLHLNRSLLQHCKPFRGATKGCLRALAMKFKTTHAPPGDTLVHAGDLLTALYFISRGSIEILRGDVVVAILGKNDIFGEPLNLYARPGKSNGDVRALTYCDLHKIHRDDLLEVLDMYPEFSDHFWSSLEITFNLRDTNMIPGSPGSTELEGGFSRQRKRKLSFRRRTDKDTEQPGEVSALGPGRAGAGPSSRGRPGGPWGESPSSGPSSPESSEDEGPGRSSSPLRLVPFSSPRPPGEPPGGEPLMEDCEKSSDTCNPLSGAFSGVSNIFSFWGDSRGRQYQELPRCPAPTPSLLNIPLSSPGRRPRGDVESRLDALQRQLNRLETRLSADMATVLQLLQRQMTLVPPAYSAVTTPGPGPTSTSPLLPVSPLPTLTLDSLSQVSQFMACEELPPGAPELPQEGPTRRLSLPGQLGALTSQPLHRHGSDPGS
row,Compound,"hERG current change (%, negative = inhibition) at 1uM"
1,O=C(CSCc1cccc(CSCC(=O)Nc2ccc3ccccc3c2)n1)Nc1ccc2ccccc2c1,8.91%
2,COc1ccccc1NC(=O)CSc1nnnn1C,16.4%
3,Cc1cc(C)nc(NC(=S)Nc2cccc(F)c2)c1,6.3%
4,COC(=O)C1=C(c2ccc(F)cc2OCc2ccccc2)C[C@@H]2CC[C@H]1N2C(=O)NCc1ccc(Cl)cc1,14.6%
5,COc1cccc(CCNC(=O)c2ccc(OC)c(OC3CCN(C(C)C)CC3)c2)c1,-2.35%
6,CCCn1c2ccccc2c2cnn(CC(=O)N3CCN(C4CCCCC4)CC3)c(=O)c21,-68.5%
7,CC1CC(C)CN(c2cc(=O)n(Cc3ccc(F)cc3)c(=O)[nH]2)C1 (centres unmarked),17.9%
8,CC(=O)Nc1ccc(NC(=O)C(C)OC(=O)CCC(=O)c2ccc(F)cc2)cc1 (centres unmarked),8.41%
9,COc1ccc(N2CCN(Cc3nc(N)nc(Nc4ccccc4OC)n3)CC2)cc1,-14.5%
10,COc1cc(/C=N/NC(=O)c2ccc3nc[nH]c3c2)cc(OC)c1OC,10.6%
11,Cc1ccc(OC(=O)c2ccccc2C(=O)OCC(F)(F)C(F)F)cc1,14%
12,CCN1CCN(c2ccc(NC(=O)c3ccc4c(c3)OCO4)cc2)CC1,-16.7%
13,CC(C)(C)C(=O)Nc1ccc2oc(-c3cc(F)c(F)cc3Cl)nc2c1,15.8%
14,O=C(CSc1nnc(NC(=O)c2ccc(F)cc2F)s1)NC1CC1,14.9%
15,CCOC(=O)CSc1nnc(Cn2c(=O)sc3ccccc32)n1C,-3.18%
16,CN1C(=O)C2(C(C#N)=C(N)Oc3c2oc(CO)cc3=O)c2ccccc21 (centres unmarked),12%
17,COc1ccc(CC2(CO)CCN(S(=O)(=O)N(C)C)CC2)cc1,14.7%
18,Cc1[nH]c(-c2ccc(F)cc2)cc1C(=O)N1CCN(c2ccccc2)CC1,-29%
19,COc1ccc(Nc2nc(N)nc(CN3CCC(C)CC3)n2)cc1,-50.7%
20,COc1ccc(CC(=O)Nc2c(C(=O)N3CCN(c4ccccc4)CC3)oc3ccccc23)cc1OC,-8.82%
21,O=C(CSc1nnc(-c2ccco2)n1Cc1ccccc1)c1ccccc1,8.89%
22,COc1ccc(Cl)cc1CSc1n[nH]c(C)n1,16.6%

row,Compound,"hERG current change (%, negative = inhibition) at 1uM"
1,CCCCN(CC)CCNC(=O)c1cc2c(=O)[nH]c3ccccc3c2n1C,11.5%
2,N=c1c2c(-c3ccccc3)c(-c3ccccc3)oc2ncn1CCN1CCOCC1,-63.5%
3,O=c1c2ccccc2nc(-c2ccccc2)n1-c1nccs1,11.6%
4,COC(=O)c1cc(S(=O)(=O)Nc2ccc(C)c(F)c2)c[nH]1,-3.6%
5,Cc1cccc(NC(=O)CSc2nnnn2C)n1,12.6%
6,c1ccc2oc(SCc3cn4ccccc4n3)nc2c1,-12.5%
7,O=C(CSc1nc(-c2cccs2)nc2ccccc12)NC1CCS(=O)(=O)C1 (centres unmarked),17.3%
8,CCN(CC)CCn1c(NS(=O)(=O)c2ccc(Cl)cc2)nc2ccccc21.Cl,-69%
9,O=C1CC2(CCN(C(=O)C3CC(=O)N(c4ccccc4)C3)CC2)Oc2ccccc21 (centres unmarked),-51.5%
10,CN(CC(=O)N1CCCCCC1)S(=O)(=O)c1ccc(Br)cc1,0.738%
11,COc1cccc(CCNC(=O)c2ccc(C#N)cc2)c1,8.19%
12,COc1ccccc1OCCNC(=O)/C=C/c1ccc([N+](=O)[O-])cc1,-9.26%
13,COc1ccc(/C=C/CN2CCN(Cc3ccc(F)cc3)C(CCO)C2)cc1 (centres unmarked),-3.48%
14,Cc1ccc(Cl)c(OCC(=O)NC2CCN(Cc3ccccc3)CC2)c1,-93.9%
15,CO/N=C/c1ccc(N2CCN(C(=O)c3ccc(C)cc3)CC2)c([N+](=O)[O-])c1,-67.2%
16,Cc1ccccc1C(=O)Nc1ccnn1C1CCN(Cc2cnn(C)c2)CC1,-1.26%
17,CCN1CCS/C1=C/C=C/C1=[N+](CC)CCS1.[I-],3.64%
18,Cc1ccc(C(=O)N2CCN(CCNC(=O)C(=O)NC(C)C)CC2)cc1,7.95%
19,O=C(Nc1ccnn1C1CCN(Cc2ccccc2OCCO)CC1)c1cccc(F)c1,-6.97%
20,O=C(CCCC(=O)N1CCN(c2cccc(Cl)c2)CC1)c1ccccc1,1.83%
21,O=C(NCC(=O)N1CCN(c2ccccc2)CC1)c1ccc(Br)o1,-7.83%
22,O=C(c1cc(F)ccc1F)C1CCCN(CCCc2ccccc2)C1 (centres unmarked),-76.6%
